Where a name gives a salt, the structure may show the parent alone. ± gives the standard deviation of the averaged measurements. Over roughly 1,300 compounds, “normalised cell viability” has its median near 1; the lowest 2% begin near 0.14. This is one part of a sample in which the lowest values are shown more often than they occur.
System: V-C8 (BRCA2-deficient hamster cells)
Assay: normalised cell viability (fraction of plate median); higher = more viable cells (less toxic)
Details: 5 µM
Outline: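 Hamster V-C8 cells with and without restored BRCA2 were exposed in 96-well plates to library drugs at 5 μM for 3 days (screen 1) or 6 days (screen 2). Cell viability was scored by resazurin assay, then median-plate normalised, averaging triplicate wells.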

Structure (SMILES) | normalised cell viability (treatment time: 3 days) | normalised cell viability (treatment time: 6 days)
Nc1nc(=O)c2c([nH]1)NC[C@@H](CNc1ccc(C(=O)N[C@@H](CCC(=O)O)C(=O)O)cc1)N2C=O [Folinic acid calcium salt] | 1.05 ± 0.036 | 1.11 ± 0.06
CC(=O)Nc1ccc(CC(=O)O)cc1 [Actarit] | 1.05 ± 0.015 | 1.03 ± 0.038
CS(=O)(=O)c1ccc(C2=C(c3ccccc3)C(=O)OC2)cc1 [Rofecoxib] | 1.02 ± 0.065 | 1.02 ± 0.016
CCN(CC)CCCC(C)Nc1c2ccc(Cl)cc2nc2ccc(OC)cc12 (configuration not stated) [Quinacrine dihydrochloride dihydrate] | 0.123 ± 0.011 | 0.108 ± 0.009
C=CC[N@@+]12CC[C@@]34c5ccccc5N5/C=C6/[C@H]7C[C@H]8[C@@]9(CC[N@@+]8(CC=C)C/C7=C/CO)c7ccccc7N(/C=C(/[C@@H](C[C@@H]31)/C(=C\CO)C2)[C@H]54)[C@@H]69 [Alcuronium chloride] | 0.939 ± 0.13 | 1.03 ± 0.079
CC(C)(S)[C@@H](N)C(=O)O [Penicillamine] | 0.964 ± 0.074 | 1.04 ± 0.097
CO[C@H]1/C=C/O[C@@]2(C)Oc3c(C)c(O)c4c(O)c(c5c(nc6cc(C)ccn65)c4c3C2=O)NC(=O)/C(C)=C\C=C\[C@H](C)[C@H](O)[C@@H](C)[C@@H](O)[C@@H](C)[C@H](OC(C)=O)[C@@H]1C [Rifaximin] | 0.964 ± 0.023 | 0.928 ± 0.017
N[C@@H](C(=O)N[C@@H]1C(=O)N2C(C(=O)O)=C(Cl)CC[C@H]12)c1ccccc1 [Loracarbef] | 1.05 ± 0.1 | 1.06 ± 0.033
c1ccc(-c2ccc(C(c3ccccc3)n3ccnc3)cc2)cc1 (configuration not stated) [Bifonazole] | 0.878 ± 0.032 | 0.74 ± 0.06
CC1(C)S[C@@H]2[C@H](NC(=O)[C@H](N)c3ccccc3)C(=O)N2[C@H]1C(=O)OC1OC(=O)c2ccccc21 (some centres not stated) [Talampicillin hydrochloride] | 1.09 ± 0.082 | 1.02 ± 0.085
COc1cc(NS(=O)(=O)c2ccc(N)cc2)ncn1 [Sulfamonomethoxine] | 1.02 ± 0.057 | 1.05 ± 0.031
CC(C)(C)c1ccc(C(O)CCCN2CCC(C(O)(c3ccccc3)c3ccccc3)CC2)cc1 (configuration not stated) [Terfenadine] | 0.13 ± 0.0051 | 0.1 ± 0.0041
CC(O)(P(=O)(O)O)P(=O)(O)O [Etidronic acid, disodium salt] | 1.03 ± 0.024 | 1.05 ± 0.046
Cc1ccc2c(c1)c1c3n2CCNC3CCC1 (configuration not stated) [Pirlindole mesylate] | 0.904 ± 0.084 | 0.9725 ± 0.0077
O=C(Nc1ccc([N+](=O)[O-])cc1Cl)c1cc(Cl)ccc1O [Niclosamide] | 0.124 ± 0.0032 | 0.0967 ± 0.0062
C=C1C(=O)O[C@H]2[C@H]1CC/C(C)=C/CC[C@@]1(C)O[C@@H]21 [Parthenolide] | 0.199 ± 0.017 | 0.416 ± 0.11
CC[C@H](C)[C@H](N)C1=N[C@H](C(=O)N[C@@H](CC(C)C)C(=O)N[C@H](CCC(=O)O)C(=O)N[C@H](C(=O)N[C@H]2CCCCNC(=O)[C@H](CC(N)=O)NC(=O)[C@@H](CC(=O)O)NC(=O)[C@H](Cc3cnc[nH]3)NC(=O)[C@@H](Cc3ccccc3)NC(=O)[C@H]([C@@H](C)CC)NC(=O)[C@@H](CCCN)NC2=O)[C@@H](C)CC)CS1 [Bacitracin] | 1.05 ± 0.02 | 0.983 ± 0.061
C=CC(N)CCC(=O)O (configuration not stated) [Vigabatrin] | 1.04 ± 0.061 | 1.03 ± 0.042
Cc1cc(/C=C/c2ccc3cc(N(C)C)ccc3[n+]2C)c(C)n1-c1ccccc1 [Pyrvinium pamoate] | 0.132 ± 0.0063 | 0.172 ± 0.012
CCCNC(C)C(=O)Nc1c(C)csc1C(=O)OC (configuration not stated) [Articaine hydrochloride] | 1.03 ± 0.024 | 1.06 ± 0.084
COc1cc([C@@H]2c3cc4c(cc3[C@@H](O[C@@H]3O[C@@H]5CO[C@@H](C)O[C@H]5[C@H](O)[C@H]3O)[C@H]3COC(=O)[C@H]23)OCO4)cc(OC)c1O [Etoposide] | 0.155 ± 0.0057 | 0.133 ± 0.017

Structure (SMILES) | normalised cell viability (treatment time: 3 days) | normalised cell viability (treatment time: 6 days)
CC[C@H](C)C(=O)O[C@H]1CCC=C2C=C[C@H](C)[C@H](CC[C@@H]3C[C@@H](O)CC(=O)O3)[C@H]21 [Mevastatin] | 0.23 ± 0.011 | 0.229 ± 0.0063
CCCc1cc(=O)[nH]c(=S)[nH]1 [Propylthiouracil] | 1.02 ± 0.022 | 1.025 ± 0.009
O=C(CCCCC(=O)Nc1c(I)cc(I)c(C(=O)O)c1I)Nc1c(I)cc(I)c(C(=O)O)c1I [Iodipamide] | 1.03 ± 0.06 | 0.972 ± 0.029
CC(=O)N1CCN(c2ccc(OCC3COC(Cn4ccnc4)(c4ccc(Cl)cc4Cl)O3)cc2)CC1 (configuration not stated) [Ketoconazole] | 0.8 ± 0.022 | 0.898 ± 0.028
CNC(=C[N+](=O)[O-])NCCSCc1ccc(CN(C)C)o1 [Ranitidine hydrochloride] | 1.02 ± 0.13 | 1.08 ± 0.045
CC(=O)O[C@]1(C(C)=O)CC[C@H]2[C@@H]3C=C(Cl)C4=CC(=O)CC[C@]4(C)[C@H]3CC[C@@]21C [Chlormadinone acetate] | 0.998 ± 0.06 | 0.983 ± 0.043
c1ccc([C@H]2CN3CCSC3=N2)cc1 [Levamisole hydrochloride] | 1.03 ± 0.02 | 1.02 ± 0.032
Clc1ccc(CCC(Cn2ccnc2)Sc2c(Cl)cccc2Cl)cc1 (configuration not stated) [Butoconazole nitrate] | 0.839 ± 0.015 | 0.801 ± 0.028
Nc1nc(=O)[nH]cc1F [Flucytosine] | 1.06 ± 0.02 | 0.987 ± 0.025
CCN(CCO)CCCC(C)Nc1ccnc2cc(Cl)ccc12 (configuration not stated) [Hydroxychloroquine sulfate] | 0.365 ± 0.05 | 0.524 ± 0.048
CC(=O)O[C@H]1C[C@@H]2CC[C@@H]3[C@H](CC[C@@]4(C)[C@H]3C[C@H]([N+]3(C)CCCCC3)[C@@H]4OC(C)=O)[C@@]2(C)C[C@@H]1N1CCCCC1 [Vecuronium bromide] | 1.01 ± 0.047 | 1.04 ± 0.036
O=C(CCCCCCC(=O)Nc1ccccc1)NO [Vorinostat] | 0.14 ± 0.012 | 0.168 ± 0.012
CC(=O)OCC(=O)[C@@]1(OC(C)=O)[C@@H](C)C[C@H]2[C@@H]3C[C@H](F)C4=CC(=O)C=C[C@]4(C)[C@@]3(F)[C@@H](O)C[C@@]21C [Diflorasone Diacetate] | 1.18 ± 0.074 | 1.02 ± 0.051
CC(C)(C(=O)O)c1ccc(C(O)CCCN2CCC(C(O)(c3ccccc3)c3ccccc3)CC2)cc1 (configuration not stated) [Fexofenadine HCl] | 1.09 ± 0.02 | 1.04 ± 0.046
CCN(CC)CCc1nc(-c2ccccc2)no1 [Oxalamine citrate salt] | 0.986 ± 0.061 | 0.933 ± 0.14
Clc1ccc(C(Cn2ccnc2)OCc2c(Cl)cccc2Cl)c(Cl)c1 (configuration not stated) [Isoconazole] | 1.12 ± 0.04 | 1.09 ± 0.045
CCN(CC)CCCC(C)Nc1ccnc2cc(Cl)ccc12 (configuration not stated) [Chloroquine diphosphate] | 0.756 ± 0.026 | 0.76 ± 0.0079
NCCCC(O)(P(=O)(O)O)P(=O)(O)O [Alendronate sodium] | 0.709 ± 0.1 | 0.515 ± 0.033
OC(CCCN1CCCCC1)(c1ccccc1)c1ccccc1 [Diphenidol hydrochloride] | 1.06 ± 0.037 | 1.05 ± 0.031
NC[C@@H]1O[C@@H](O[C@H]2[C@H](O)[C@@H](O[C@H]3O[C@H](CO)[C@@H](O)[C@H](N)[C@H]3O)[C@H](N)C[C@@H]2N)[C@@H](O)[C@H](O)[C@H]1O [Kanamycin A sulfate] | 0.965 ± 0.052 | 1.04 ± 0.02
NNc1nncc2ccccc12 [Hydralazine hydrochloride] | 0.9847 ± 0.0028 | 1.03 ± 0.027

Structure (SMILES) | normalised cell viability (treatment time: 3 days) | normalised cell viability (treatment time: 6 days)
O=C1CN2Cc3c(ccc(Cl)c3Cl)N=C2N1 [Anagrelide] | 1.01 ± 0.077 | 1.03 ± 0.054
CN(C)CCOC(c1ccccc1)c1ccccc1.Cn1c(=O)c2[nH]c(Cl)nc2n(C)c1=O [Dimenhydrinate] | 1.08 ± 0.086 | 1.04 ± 0.024
COC(=O)N/N=C/c1c[n+]([O-])c2ccccc2[n+]1[O-] [Carbadox] | 0.69 ± 0.18 | 0.549 ± 0.029
CC1(C)S[C@@H]2[C@H](NC(=O)[C@H](NC(=O)N3CCNC3=O)c3ccccc3)C(=O)N2[C@H]1C(=O)O [Azlocillin sodium salt] | 1.01 ± 0.015 | 0.988 ± 0.092
CCOc1ccc(Cc2nccc3cc(OCC)c(OCC)cc23)cc1OCC [Ethaverine hydrochloride] | 0.625 ± 0.013 | 0.534 ± 0.022
COCC1=C(C(=O)OC(C)OC(=O)OC(C)C)N2C(=O)[C@@H](NC(=O)/C(=N\OC)c3csc(N)n3)[C@H]2SC1 (some centres not stated) [Cefpodoxime proxetil] | 1.18 ± 0.025 | 1.06 ± 0.086
OC[C@H]1O[C@@H](Oc2ccc(O)cc2)[C@H](O)[C@@H](O)[C@@H]1O [Arbutin] | 1.05 ± 0.026 | 1.03 ± 0.058
CC(C(=O)O)c1ccc(N2Cc3ccccc3C2=O)cc1 (configuration not stated) [Indoprofen] | 1.012 ± 0.0016 | 1.08 ± 0.013
CN(C/C=C/c1ccccc1)Cc1cccc2ccccc12 [Naftifine hydrochloride] | 0.199 ± 0.019 | 0.219 ± 0.0077
Nc1cc(-c2ccncc2)c[nH]c1=O [Amrinone] | 0.938 ± 0.029 | 0.951 ± 0.018
CC(C)(C)NC[C@H](O)c1ccc(O)c(CO)c1 [Levalbuterol hydrochloride] | 1.03 ± 0.049 | 0.99 ± 0.13
Clc1cnccn1 [2-Chloropyrazine] | 1.03 ± 0.019 | 1.02 ± 0.016
NCc1ccccc1CC(=O)N[C@@H]1C(=O)N2C(C(=O)O)=C(CSc3nnnn3CC(=O)O)CS[C@H]12 [Ceforanide] | 1.02 ± 0.073 | 1.21 ± 0.22
O=C(O)Cc1cc(I)c(Oc2ccc(O)c(I)c2)c(I)c1 [Tiratricol, 3,3',5-triiodothyroacetic acid] | 0.981 ± 0.023 | 1.03 ± 0.032
CN1C(C)(C)CCCC1(C)C [Pempidine tartrate] | 0.993 ± 0.026 | 1.048 ± 0.004
CC(C)n1c(/C=C/C(O)CC(O)CC(=O)O)c(-c2ccc(F)cc2)c2ccccc21 (configuration not stated) [Fluvastatin sodium salt] | 0.121 ± 0.0047 | 0.156 ± 0.004
CCCCNc1c(C(=O)OCC)c(C)nc2c1cnn2CC [Tracazolate hydrochloride] | 0.947 ± 0.034 | 1.03 ± 0.013
Clc1ccc(COC(Cn2ccnc2)c2ccc(Cl)cc2Cl)cc1 (configuration not stated) [Econazole nitrate] | 0.938 ± 0.028 | 0.98 ± 0.023
CC(C)c1c(C(=O)Nc2ccccc2)c(-c2ccccc2)c(-c2ccc(F)cc2)n1CC[C@@H](O)C[C@@H](O)CC(=O)O [Atorvastatin] | 0.633 ± 0.051 | 0.734 ± 0.032

From the supplement of paper PMC6609913
